Among the data in PubChem BioAssay AID488890 (Southern Research Specialized Biocontainment Screening …, 2010) are inhibition values, retold here.

By inhibition is commonly meant the drop in the measured response relative to a control, in per cent.

Among all 320,000 compounds or so, about 1,300 (0.41%) were called active. Another 3% or so got no clear call; they are omitted. The rule behind the calls is not given here. These entries were drawn from the full list. Measured potencies and affinities stand elsewhere.

This test is described as follows: growth inhibition of non-replicating M. tuberculosis (AID 488890).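 Note: plate controls were DMSO cells for no effect and high antibiotic wells for full effect.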 The conditions noted are these: Mycobacterium tuberculosis non-replicating, at 25 µM, stronger effect = higher value.
As for `O=C(c1ccccc1)N1CCN(c2nc3ccc([N+](=O)[O-])cc3s2)CC1`, the inhibition came to 24.5%. As to `Cc1ccc2sc(N3CCN(C(=O)c4ccc([N+](=O)[O-])o4)CC3)nc2c1C`, the inhibition was found to be 68.9%. Take `Cc1ccc(C)c2sc(N3CCN(C(=O)c4ccc([N+](=O)[O-])o4)CC3)nc12`: the inhibition amounted to 77.8%. Take `CCCCC(=O)N1CCN(c2nc3ccc(F)cc3s2)CC1`: the inhibition was found to be 50.8%. On to `Cc1ccc(OCCC(=O)OCC(=O)NCc2ccccc2)cc1`, for which the inhibition was 30.8%. For the compound `CC1(C(=O)CSc2ncn[nH]2)CCC(=O)O1` (stereo not drawn), the inhibition was -3.75%.

As to `O=C(NC1CCCCC1)c1cc2ccccc2cc1O`, the inhibition came out at 30.4%. Turning to `O=C(NC1CC1)c1cc2ccccc2o1`, the inhibition turned out to be 6.17%. Regarding `CC(NC(=O)Cn1cnnn1)C12CC3CC(CC(C3)C1)C2` (stereo not drawn), the inhibition worked out at 2.51%.

Regarding `CCn1cc(C(=O)NC(C)C2CC3CCC2C3)cn1` (stereo not drawn), the inhibition was determined as 78.4%. `Cc1ccc(C2NC(=O)c3ccccc3O2)cc1` (stereo not drawn): the inhibition amounted to 9.75%. As for `COc1ccc(NS(=O)(=O)c2ccc(N3CCCCC3)c(NC(=O)C(C)NC(N)=O)c2)cc1` (stereo not drawn), the inhibition came to 17.6%. Regarding `CC/C(=N\NS(=O)(=O)c1ccc(C)cc1)c1ccco1`, the inhibition was -13.4%. As to `COc1ccccc1OCCOCCN1CCCC1`, the inhibition was -3.17%.

Regarding `COc1ccccc1OCCCCN1CCCCC1`, the inhibition stood at 7.51%. Regarding `COc1ccc(CC(=O)NC(C)(C)C)cc1S(=O)(=O)N1CCOCC1`, the inhibition is -3.56%. As for `CC(=O)N1CCN(C(=O)c2cc3ccccc3o2)CC1`, the figure is 2.82%; as for `O=C(c1ccccc1)N1CCN(C(=O)c2cc3ccccc3o2)CC1`, -6.53%; as for `COc1cc2c(cc1OC)CN(C(=O)c1ccc(Br)o1)CC2`, -1.97%. `O=C(c1ccccc1[N+](=O)[O-])N1CCc2ccccc2C1`: the inhibition is -4.71%.

Take `O=C(c1ccc([N+](=O)[O-])o1)N1CCOCC1`: the inhibition was 15.5%. As for `COc1cc2c(cc1OC)CN(C(=O)c1ccc(OC)c([N+](=O)[O-])c1)CC2`, the figure is 2.12%; as for `O=C(c1ccc([N+](=O)[O-])cc1)N1CCc2ccccc2C1`, 39.6%; as for `O=C(c1ccc([N+](=O)[O-])o1)N1CCCCCC1`, 56.6%. As for `O=C(COC(=O)c1cncc(Br)c1)NCC1CCCO1` (stereo not drawn), the figure is 4.18%. On to `N#Cc1ccc(S(=O)(=O)N2CCC(C(=O)Nc3cccc(C(=O)NC4CC4)c3)CC2)cc1`, for which the inhibition came to 4.79%. For `COC(=O)C1=C(C)N(C(C)C)C(=O)C1(NC(=O)C1CCCCC1)C(F)(F)F` (stereo not drawn), the inhibition was 7.64%. For the compound `CCOc1ccc(C(NC(=O)CC)c2c(O)ccc3ccccc23)cc1` (stereo not drawn), the inhibition was determined as 22.7%. As for `COc1ccc(N2CCOCC2)c(NC(=O)c2cccs2)c1`, the inhibition was -2.48%. `CN1C[C@H](C(=O)NC2(C)OC3(O)[C@@H]4CCCN4C(=O)[C@H](Cc4ccccc4)N3C2=O)CC2c3cccc4[nH]cc(c34)C[C@H]21` (stereo partly drawn): the inhibition is 12.4%. For the compound `CC1CCC(NC(=O)C2CC(O)CN2S(=O)(=O)c2ccc([N+](=O)[O-])cc2)CC1` (stereo not drawn), the inhibition amounted to 11.1%. As for `O=C(Nc1ccccc1N1CCOCC1)c1ccc2ccccc2n1`, the inhibition worked out at 32.1%. Turning to `CSCCC(NC(=O)c1ccco1)C(=O)N1CCC(C(N)=O)CC1` (stereo not drawn), the inhibition was -11.5%. With `COc1ccc(NC(=O)CN(C)C(=O)c2ccc3ccccc3n2)cc1`, the inhibition is -6.38%. The result for `O=C(Nc1cc(Cl)ncn1)c1ccccc1` reads 5.29%; that for `CCN(CC(=O)Nc1cccc(OC)c1)CC(=O)Nc1ccc(C)cc1Cl`, 13.4%. As for `O=C(Nc1ccc(Cl)cc1)C1CCCCN1S(=O)(=O)c1ccccc1` (stereo not drawn), the inhibition was found to be 10.3%. Consider `Cc1cc(C)c(C)c(OCC(=O)O/N=C(\N)c2ccccn2)c1`, for which the inhibition turned out to be 13%. In the case of `CCOC(=O)c1cccc(-n2cccc2/C=C2\NC(=O)N(CC(=O)O)C2=O)c1`, the inhibition was -4.64%. Regarding `CC(NC(=O)C1CCC(CNS(=O)(=O)c2ccccc2)CC1)c1ccc2c(c1)OCCO2` (stereo not drawn), the inhibition came to 0.52%. Regarding `CC(=O)Nc1ccccc1Sc1ccccc1`, the inhibition was -2.8%. Consider `N#CCC(CNc1ncc(C(F)(F)F)cc1Cl)OC(=O)c1ccc(Cl)cc1` (stereo not drawn), for which the inhibition worked out at 27%. Turning to `CC(C)(C)N(Cc1ccccc1)C(=O)COC(=O)c1ccc([N+](=O)[O-])o1`, the inhibition was determined as 4%. For the compound `CN(Cc1ccccc1)C(=O)c1ccco1`, the inhibition came to 14.6%. As for `Cc1cc(NC(=O)CSc2nncn2N)no1`, the figure is -18%; as for `COC(=O)Cc1cc(=O)[nH]c(Nc2nc3ccccc3o2)n1`, 69%. The result for `COCc1cc(=O)[nH]c(Nc2nc3ccc(C)cc3o2)n1` reads -3.8%. With `COc1cc(C(=O)NCCCNc2nc3c(C)cc(C)cc3cc2C#N)cc(OC)c1OC`, the inhibition is 40.9%. With `Cc1[nH]n(-c2ccccc2)c(=O)c1N=Nc1ccc(Cl)cc1`, the inhibition came out at 22%. Take `Cc1[nH]n(-c2ccccc2)c(=O)c1N=Nc1cccc(Cl)c1`: the inhibition turned out to be 1.75%.

Regarding `COc1ccccc1C(=O)COC(=O)c1ccccc1O`, the inhibition stood at 26.5%. For the compound `COc1ccc(OC)c(C(=O)COC(=O)c2ccccc2O)c1`, the inhibition was found to be 51.8%. As for `COc1ccc(/C=N/NC(=O)c2c(Br)cnn2C)c2ccccc12`, the figure is 8.73%; as for `Cc1cccc(CCNC(=O)Cn2ncc3c([nH]c4ccccc43)c2=O)c1`, 3.21%. Regarding `COc1ccc(NC(=O)CNC(=O)C23CC4CC(CC(C4)C2)C3)c(OC)c1`, the inhibition amounted to 7.13%. `COc1ccc(C(=O)NNC(=O)C23CC4CC(CC(C4)C2)C3)c(OC)c1`: the inhibition was 1.7%. The result for `Cc1cc(C)c2sc(N(CCCN(C)C)C(=O)CN3C(=O)c4ccccc4C3=O)nc2c1` reads 16.6%; that for `COc1cccc(NC(=O)C2C3C=CC(O3)C2C(=O)NCc2cccnc2)c1` (stereo not drawn), 7.86%; that for `Cc1nc2ccc(NC(=O)c3ccc([N+](=O)[O-])cc3)cc2s1`, 41.2%.

On to `Cc1nc2ccc(NC(=O)c3ccc(Cl)c([N+](=O)[O-])c3)cc2s1`, for which the inhibition was -1.87%.

In the case of `COc1cc(-c2c(C#N)c(N)nc3c2c(C)nn3-c2ccc(C)c(C)c2)cc(OC)c1OC`, the inhibition is 20.3%.

As for `COc1ccccc1Nc1c([N+](=O)[O-])cncc1[N+](=O)[O-]`, the inhibition came to 55.7%.

Take `Cc1ccccc1Nc1c([N+](=O)[O-])cncc1[N+](=O)[O-]`: the inhibition turned out to be 76%. As for `CCN(CC(=O)NCc1ccc(F)cc1)C(=O)c1ccc2c(c1)OCO2`, the inhibition is -2%. Take `COc1ccc(C(=O)N2CCN(C)C(=O)[C@@H]2C)cc1OC1CCN(C(C)C)CC1`: the inhibition was -16.1%.

As to `Oc1ccc(C=NC2CCCCC2)c(O)c1`, the inhibition was -6.4%. With `CCn1c(O)c(C=NC2CCCC2)sc1=S`, the inhibition is -4.02%.

In the case of `COCCOC(=O)c1c(C)oc2ccc(OC(=O)c3c(OC)cccc3OC)cc12`, the inhibition was found to be 0.6%. With `CCOC(=O)Oc1ccc2oc(C)c(C(=O)OCCOC)c2c1`, the inhibition turned out to be 61.6%. The result for `CC(Oc1cc(Cl)ccc1Cl)C(=O)N/N=C\c1ccnn1C` (stereo not drawn) reads 10.1%; that for `CC1CCC(C(C)C)C(OC(=O)C[n+]2cc(-c3ccc(Cl)cc3)n3c2CCC3)C1` (stereo not drawn), 49.4%. As for `O=C(C[n+]1cc(-c2ccc(Cl)cc2)n2c1CCCCC2)c1ccccc1`, the figure is -12.8%; as for `Cc1cc(C)nc(SC2=CS(=O)(=O)c3ccccc32)n1`, -0.38%; as for `O=C(O)CSc1nnc(-c2ccccc2)o1`, -5.91%. As to `CSc1nnc(-c2ccccc2)o1`, the inhibition is 17.4%.

As to `Cn1c(SC2=CS(=O)(=O)c3ccccc32)nc2ccccc21`, the inhibition stood at 58%. On to `CC(C)c1ccc(N(C(=O)c2snc(C(N)=O)c2N)C(C(=O)NC2CCCC2)c2ccncc2)cc1` (stereo not drawn), for which the inhibition was found to be 15.7%. As for `COc1ccccc1-c1cc(C(F)(F)F)nc(NCc2cccs2)n1`, the inhibition amounted to 13.2%.

On to `Cc1ccc(C(=O)N/C(=C\c2cn(C)c3ccccc23)C(=O)OCCN(C)C)cc1`, for which the inhibition came out at 1.18%.

For the compound `CCOC(=O)C1CCN(C(=O)C(C)Oc2ccc(C(=O)c3ccccc3)cc2)CC1` (stereo not drawn), the inhibition is 28.6%. Consider `COc1cc(-c2ccc3oc(-c4ccsc4)cc(=O)c3c2)cc(OC)c1OC`, for which the inhibition is 72.1%. Take `Cc1ncc([N+](=O)[O-])n1CC(=O)Nc1ccc(F)cc1F`: the inhibition was -8.21%. For the compound `CN(Cc1ccccc1)C(=O)Nc1ccc(Cl)cc1`, the inhibition came out at 48.8%. Consider `O=C1N=c2ccccc2=C1c1sc(=S)n(Cc2ccccc2Cl)c1O`, for which the inhibition is -18.1%. Regarding `CCOC(=O)c1ccc(-n2nc(C)cc2C)cc1`, the inhibition came to 13.4%. With `Cc1cc(C)n(-c2ccc(C(=O)OC(C)C)cc2)n1`, the inhibition stood at 5.09%. For the compound `CCOc1cc2c(cc1OCC)-n1cccc1C(c1ccccc1F)NC2` (stereo not drawn), the inhibition turned out to be 19.4%. The result for `CS(=O)(=O)Cc1ccc(C(=O)N2CCCC2c2cccs2)cc1` (stereo not drawn) reads 0.57%. In the case of `O=C(NC1CCCc2c1cnn2-c1cc(F)cc(F)c1)c1ccccn1` (stereo not drawn), the inhibition worked out at 25.6%. For `O=C(NC1CCCc2c1cnn2-c1cc(F)cc(F)c1)c1ccncc1` (stereo not drawn), the inhibition was 4.39%. As for `CC(C)(C)OC(=O)NCCc1n[nH]c(=S)o1`, the figure is -4.45%. Regarding `CSc1nc(O)c(N=Nc2ccc(F)cc2F)c(=O)[nH]1`, the inhibition turned out to be 13.2%. For `O=C(CSc1nnc(CNC(=O)c2ccco2)o1)c1ccccc1`, the inhibition was determined as 17.8%. Take `CCSc1nnc(C(N)Cc2ccccc2)o1` (stereo not drawn): the inhibition is 42.5%. For the compound `CCSc1nnc([C@@H](N)Cc2ccccc2)o1`, the inhibition is 4.66%. Consider `O=C(CSc1nnc(CNC(=O)c2ccco2)o1)Nc1ccccc1`, for which the inhibition is -9.27%. In the case of `CN1CCN(c2ccc(NC(=O)COc3cccc4ccccc34)cc2)CC1`, the inhibition was found to be 47.4%. As for `COc1ccc(C2Sc3nncn3N2Cc2ccc(C#N)cc2)cc1` (stereo not drawn), the inhibition was 0.03%. The result for `C[C@H](NC(=O)OCc1ccccc1)C(=O)NNC(=O)[C@H](C)NC(=O)OCc1ccccc1` reads 2.12%. In the case of `C[C@H](NC(=O)OCc1ccccc1)c1nnc([C@H](C)NC(=O)OCc2ccccc2)o1`, the inhibition amounted to 4.86%.

Turning to `Cc1ccc(C(=O)NNC(=O)CCC(=O)Nc2cc(C)on2)cc1`, the inhibition amounted to 3.14%. With `CCOCC(=O)Nc1ccc(OCc2ccccc2)cc1`, the inhibition was found to be 17.7%. For the compound `CC(C)NC(=O)COc1ccc(OCc2ccccc2)cc1`, the inhibition was 62.9%. As for `Cc1nc(SCCc2ccccc2)[nH]c(=O)c1C`, the figure is 49.5%; as for `CC1=C(C(=O)Nc2ccc(C)cc2C)C(c2ccc(C)o2)NC(=O)N1` (stereo not drawn), -0.04%; as for `COc1cccc(C(=O)CN(C(=O)c2ccc(Cl)cc2Cl)N2C(=O)c3ccccc3C2=O)c1`, -6.55%.

As for `O=C(O)c1ccc(CNCc2ccc(Cl)cc2)cc1`, the inhibition was found to be 9.88%. The result for `Cc1cccc(Sc2c([N+](=O)[O-])ncn2C)c1` reads 22.6%; that for `Cn1cnc([N+](=O)[O-])c1Cl`, -10.2%. Turning to `N#Cc1ccc(OCC(=O)NCCN2CCOCC2)cc1`, the inhibition stood at 2.06%. In the case of `CCOC(=O)C1(CCc2ccccc2)CCN(Cc2cnc(N(C)C)s2)CC1`, the inhibition turned out to be 3.68%. Regarding `Clc1ccccc1CSc1nncn1NC/C=C/c1ccccc1`, the inhibition was found to be 19.6%. With `CC(C(=O)NC1CCCc2ccccc21)N1C(=O)C2CCCCC2C1=O` (stereo not drawn), the inhibition is -6.5%.
